# From PubChem BioAssay (NCI)
# About 79,000 compounds went through this panel and 15% of them were active in at least one assay; those are over-represented in the sample as a whole. Unmarked numbers belong to inactive results. The source made the active and inactive calls. Rule as the data show it: active = growth inhibition above about 70%; inactive = the rest.
# Experiments:
# [1] = NCI Yeast Anticancer Drug Screen. Data for the rad52 strain (AID 147);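 also: 0% = growth of vehicle-treated control cultures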; conditions: S. cerevisiae rad52 mutant growth inhibition, stronger effect = higher value
# In short: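 Inhibition of yeast growth, referenced to vehicle controls, was the measured output for a strain with defective DNA damage repair.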
# [2] = NCI Yeast Anticancer Drug Screen. Data for the wt1 strain (AID 149);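 also: 0% = growth of vehicle-treated wt1 cultures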; conditions: S. cerevisiae wt1 strain (SPY 50644) growth inhibition, stronger effect = higher value
# In short: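 Compounds are added to wt1 yeast cultures. Growth is then measured. Inhibition is expressed relative to vehicle-treated controls.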
# [3] = NCI Yeast Anticancer Drug Screen. Data for the rad50EPP+ strain (AID 151);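 also: 0% = growth of vehicle-treated control cultures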; conditions: S. cerevisiae rad50 mutant strain, stronger effect = higher value
# In short: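 Genetically defined yeast (rad50EPP+, DNA damage repair alteration) is grown with compound, and inhibition of growth is expressed relative to vehicle-treated controls.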
# [4] = NCI Yeast Anticancer Drug Screen. Data for the mgt1 strain (AID 153); conditions: S. cerevisiae mgt1 mutant growth inhibition, stronger effect = higher value
# In short: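 In the mgt1 strain, test compounds were added and growth inhibition was determined relative to vehicle-treated controls.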
# [5] = NCI Yeast Anticancer Drug Screen. Data for the rad50 strain (AID 155);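 also: 0% = growth of vehicle-only cultures of the same strain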; conditions: S. cerevisiae rad50 strain growth inhibition, stronger effect = higher value
# In short: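 Inhibition values express reduced yeast growth in compound-treated cultures relative to vehicle-treated controls.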
# [6] = NCI Yeast Anticancer Drug Screen. Data for the mec2-1 strain (AID 157); conditions: S. cerevisiae mec2-1 strain, stronger effect = higher value
# In short: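 Each compound was tested on mec2-1 yeast, a strain altered in DNA damage repair or cell cycle control. Growth inhibition is reported relative to vehicle.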
# [7] = NCI Yeast Anticancer Drug Screen. Data for the rad14 strain (AID 159);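 also: 0% = growth of vehicle-treated control cultures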; conditions: S. cerevisiae rad14 strain growth inhibition, stronger effect = higher value
# In short: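 A mutant yeast strain defective in DNA damage repair is treated with compound; inhibition of its growth is scored against untreated, vehicle-exposed cultures.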
# [8] = NCI Yeast Anticancer Drug Screen. Data for the sgs1 mgt1 strain (AID 161);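 also: 0% = growth of cultures given vehicle only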; conditions: S. cerevisiae sgs1 mgt1 strain, stronger effect = higher value
# In short: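 Genetically altered yeast, compound exposure, growth inhibition relative to vehicle.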
# [9] = NCI Yeast Anticancer Drug Screen. Data for the CLN2oe strain (AID 163);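 also: 0% = growth of vehicle-only control cultures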; conditions: S. cerevisiae CLN2oe strain, stronger effect = higher value
# In short: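 First, the altered yeast strain was treated with each compound; second, its growth was measured; finally, inhibition was derived by comparison with vehicle controls.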
# [10] = NCI Yeast Anticancer Drug Screen. Data for the cln2 rad14 strain (AID 165);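 also: 0% = growth equal to vehicle treated cultures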; conditions: S. cerevisiae cln2 rad14 strain, stronger effect = higher value
# In short: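 Test compounds were added to cln2 rad14 yeast cultures; inhibition of growth was then determined by comparison with vehicle treatment.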
# [11] = NCI Yeast Anticancer Drug Screen. Data for the bub3 strain (AID 167); conditions: S. cerevisiae bub3 mutant strain, stronger effect = higher value
# In short: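 Steps: expose the mutant yeast strain to compound; grow alongside vehicle-treated cultures; measure growth; express inhibition against the vehicle cultures.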
# [12] = NCI Yeast Anticancer Drug Screen. Data for the wt2 strain (AID 169);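 also: 0% = growth of vehicle-treated yeast cultures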; conditions: S. cerevisiae wt2 strain growth inhibition, stronger effect = higher value
# In short: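 The panel's yeast strains carry defined changes in DNA repair or cell cycle genes. Each strain is grown with compound, and growth loss is scored relative to vehicle.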
# [13] = NCI Yeast Anticancer Drug Screen. Data for the mlh1 strain (AID 171);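 also: 0% = growth of vehicle-treated control cultures of the same strain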; conditions: S. cerevisiae mlh1 strain growth inhibition, stronger effect = higher value
# In short: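 Inhibition values reflect reduced yeast growth in the presence of compound, referenced to vehicle controls, using a strain chosen for its alteration in DNA repair or cell cycle control.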
# [14] = NCI Yeast Anticancer Drug Screen. Data for the sgs1 strain (AID 173);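 also: 0% = growth of vehicle-only control cultures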; conditions: S. cerevisiae sgs1 mutant, stronger effect = higher value
# In short: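 Vehicle-treated cultures served as reference for growth inhibition of a yeast strain altered in DNA damage repair or cell cycle control after compound exposure.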
# [15] = NCI Yeast Anticancer Drug Screen. Data for the mlh1 rad18 strain (AID 175); conditions: S. cerevisiae mlh1 rad18 strain growth inhibition, stronger effect = higher value
# In short: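 Inhibition values reflect reduced growth of mutant yeast versus vehicle-treated controls following compound exposure; the mutations affect DNA damage repair.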
# [16] = NCI Yeast Anticancer Drug Screen. Data for the rad18 strain (AID 177); conditions: S. cerevisiae rad18 mutant growth inhibition, stronger effect = higher value
# In short: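 Steps: expose repair-mutant yeast to compound; measure growth; express as inhibition relative to vehicle control.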
# [17] = at 5.0 µM (retest, dose inferred, filed as 0.5)
# [18] = at 50.0 µM (retest, dose inferred, filed as 5.0)
smiles,measurement,setting,value
COc1cc(C2SCC(=O)N2c2ccc(-c3ccc(-n4c(-c5ccccc5)nc5ccccc5c4=O)cc3)cc2)cc(OC)c1OC (stereo not drawn),growth inhibition,[1]; at 1.2 µM,-3%
same,growth inhibition,[1]; at 3.7 µM,-1%
same,growth inhibition,[1]; at 11.0 µM,1%
same,growth inhibition,[1]; at 33.0 µM,1%
same,growth inhibition,[1]; at 100.0 µM,-5%
same,growth inhibition,[2]; at 1.2 µM,0%
same,growth inhibition,[2]; at 3.7 µM,0%
same,growth inhibition,[2]; at 11.0 µM,0%
same,growth inhibition,[2]; at 33.0 µM,-2%
same,growth inhibition,[2]; at 100.0 µM,-8%
same,growth inhibition,[3]; at 1.2 µM,-2%
same,growth inhibition,[3]; at 3.7 µM,-1%
same,growth inhibition,[3]; at 11.0 µM,3%
same,growth inhibition,[3]; at 33.0 µM,4%
same,growth inhibition,[3]; at 100.0 µM,-1%
same,growth inhibition,[4]; at 1.2 µM,-1%
same,growth inhibition,[4]; at 3.7 µM,0%
same,growth inhibition,[4]; at 11.0 µM,-2%
same,growth inhibition,[4]; at 33.0 µM,-3%
same,growth inhibition,[4]; at 100.0 µM,-7%
same,growth inhibition,[5]; at 1.2 µM,-2%
same,growth inhibition,[5]; at 3.7 µM,2%
same,growth inhibition,[5]; [17],-1%
same,growth inhibition,[5]; at 11.0 µM,1%
same,growth inhibition,[5]; at 33.0 µM,3%
same,growth inhibition,[5]; [18],13%
same,growth inhibition,[5]; at 50.0 µM,25.9%
same,growth inhibition,[5]; at 100.0 µM,1%
same,growth inhibition,[6]; at 1.2 µM,0%
same,growth inhibition,[6]; at 3.7 µM,0%
same,growth inhibition,[6]; [17],2%
same,growth inhibition,[6]; at 11.0 µM,2%
same,growth inhibition,[6]; at 33.0 µM,4%
same,growth inhibition,[6]; [18],3%
same,growth inhibition,[6]; at 50.0 µM,19.6%
same,growth inhibition,[6]; at 100.0 µM,-2%
same,growth inhibition,[7]; at 1.2 µM,0%
same,growth inhibition,[7]; at 3.7 µM,0%
same,growth inhibition,[7]; at 11.0 µM,4%
same,growth inhibition,[7]; at 33.0 µM,6%
same,growth inhibition,[7]; at 100.0 µM,4%
same,growth inhibition,[8]; [17],8%
same,growth inhibition,[8]; [18],7%
same,growth inhibition,[8]; at 50.0 µM,21.6%
same,growth inhibition,[9]; at 1.2 µM,5%
same,growth inhibition,[9]; at 3.7 µM,7%
same,growth inhibition,[9]; at 11.0 µM,9%
same,growth inhibition,[9]; at 33.0 µM,10%
same,growth inhibition,[9]; at 100.0 µM,-2%
same,growth inhibition,[10]; [17],32%
same,growth inhibition,[10]; [18],13%
same,growth inhibition,[10]; at 50.0 µM,52.4%
same,growth inhibition,[11]; at 1.2 µM,-1%
same,growth inhibition,[11]; at 3.7 µM,4%
same,growth inhibition,[11]; [17],6%
same,growth inhibition,[11]; at 11.0 µM,17%
same,growth inhibition,[11]; at 33.0 µM,27%
same,growth inhibition,[11]; [18],73% (active)
same,growth inhibition,[11]; at 50.0 µM,71.7% (active)
same,growth inhibition,[11]; at 100.0 µM,41%
same,growth inhibition,[12]; at 1.2 µM,-1%
same,growth inhibition,[12]; at 3.7 µM,-2%
same,growth inhibition,[12]; at 11.0 µM,-2%
same,growth inhibition,[12]; at 33.0 µM,-3%
same,growth inhibition,[12]; at 100.0 µM,-8%
same,growth inhibition,[13]; at 1.2 µM,-1%
same,growth inhibition,[13]; at 3.7 µM,0%
same,growth inhibition,[13]; at 11.0 µM,1%
same,growth inhibition,[13]; at 33.0 µM,-1%
same,growth inhibition,[13]; at 100.0 µM,-3%
same,growth inhibition,[14]; at 1.2 µM,-3%
same,growth inhibition,[14]; at 3.7 µM,-1%
same,growth inhibition,[14]; at 11.0 µM,2%
same,growth inhibition,[14]; at 33.0 µM,-1%
same,growth inhibition,[14]; at 100.0 µM,-7%
same,growth inhibition,[15]; [17],6%
same,growth inhibition,[15]; [18],37%
same,growth inhibition,[15]; at 50.0 µM,19.4%
same,growth inhibition,[16]; at 1.2 µM,-3%
same,growth inhibition,[16]; at 3.7 µM,0%
same,growth inhibition,[16]; at 11.0 µM,0%
same,growth inhibition,[16]; at 33.0 µM,3%
same,growth inhibition,[16]; at 100.0 µM,1%
CC(=O)OCC(=O)C1(O)CCC2C3CCC4CCCCC4(C)C3CCC21C (stereo not drawn),growth inhibition,[1]; at 1.2 µM,-52%
same,growth inhibition,[1]; at 3.7 µM,-27%
same,growth inhibition,[1]; at 11.0 µM,21%
same,growth inhibition,[1]; at 33.0 µM,55%
same,growth inhibition,[1]; at 100.0 µM,83% (active)
same,growth inhibition,[2]; at 1.2 µM,-20%
same,growth inhibition,[2]; at 3.7 µM,-14%
same,growth inhibition,[2]; at 11.0 µM,7%
same,growth inhibition,[2]; at 33.0 µM,50%
same,growth inhibition,[2]; at 100.0 µM,77% (active)
same,growth inhibition,[3]; at 1.2 µM,-9%
same,growth inhibition,[3]; at 3.7 µM,-16%
same,growth inhibition,[3]; at 11.0 µM,-40%
same,growth inhibition,[3]; at 33.0 µM,-22%
same,growth inhibition,[3]; at 100.0 µM,-25%
same,growth inhibition,[4]; at 1.2 µM,3%
same,growth inhibition,[4]; at 3.7 µM,3%
same,growth inhibition,[4]; at 11.0 µM,34%
same,growth inhibition,[4]; at 33.0 µM,57%
same,growth inhibition,[4]; at 100.0 µM,88% (active)
same,growth inhibition,[5]; at 1.2 µM,13%
same,growth inhibition,[5]; at 3.7 µM,-25%
same,growth inhibition,[5]; [17],59%
same,growth inhibition,[5]; at 11.0 µM,13%
same,growth inhibition,[5]; at 33.0 µM,53%
same,growth inhibition,[5]; [18],78% (active)
same,growth inhibition,[5]; at 50.0 µM,83.2% (active)
same,growth inhibition,[5]; at 100.0 µM,87% (active)
same,growth inhibition,[6]; at 1.2 µM,-3%
same,growth inhibition,[6]; at 3.7 µM,-10%
same,growth inhibition,[6]; [17],64%
same,growth inhibition,[6]; at 11.0 µM,14%
same,growth inhibition,[6]; at 33.0 µM,41%
same,growth inhibition,[6]; [18],84% (active)
same,growth inhibition,[6]; at 50.0 µM,61.5%
same,growth inhibition,[6]; at 100.0 µM,81% (active)
same,growth inhibition,[7]; at 1.2 µM,-31%
same,growth inhibition,[7]; at 3.7 µM,-17%
same,growth inhibition,[7]; at 11.0 µM,8%
same,growth inhibition,[7]; at 33.0 µM,60%
same,growth inhibition,[7]; at 100.0 µM,86% (active)
same,growth inhibition,[8]; [17],-11%
same,growth inhibition,[8]; [18],60%
same,growth inhibition,[8]; at 50.0 µM,70.5% (active)
same,growth inhibition,[9]; at 1.2 µM,10%
same,growth inhibition,[9]; at 3.7 µM,23%
same,growth inhibition,[9]; at 11.0 µM,34%
same,growth inhibition,[9]; at 33.0 µM,60%
same,growth inhibition,[9]; at 100.0 µM,82% (active)
same,growth inhibition,[10]; [17],35%
same,growth inhibition,[10]; [18],75% (active)
same,growth inhibition,[10]; at 50.0 µM,76% (active)
same,growth inhibition,[11]; at 1.2 µM,-24%
same,growth inhibition,[11]; at 3.7 µM,-13%
same,growth inhibition,[11]; [17],56%
same,growth inhibition,[11]; at 11.0 µM,26%
same,growth inhibition,[11]; at 33.0 µM,46%
same,growth inhibition,[11]; [18],74% (active)
same,growth inhibition,[11]; at 50.0 µM,76% (active)
same,growth inhibition,[11]; at 100.0 µM,82% (active)
